Shown are actives, neighbours in structure and some others; about 12% of the full set was active somewhere.
ALDH1A1 inh = qHTS Assay for Inhibitors of Aldehyde Dehydrogenase 1 (ALDH1A1); Aldehyde dehydrogenase 1A1 (Homo sapiens), P00352; Potency, µM (series often up to 75.3 µM), for the others: at the highest dose activity, negative = inhibition, most hits filed as inhibitors; hit rate 7.3% among 220,000; Purified ALDH1A1, NADH fluorescence, propionaldehyde substrate; active = well fitted inhibition curve with a large enough effect, not every such curve was filed as active; inconclusive = small, poorly fitted or top-dose-only effect, or another doubt; inactive = no such curve, though single readings can be large or run the other way;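 also: plate controls were no enzyme wells and a reference inhibitor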
RORgamma inh = qHTS for inhibitors of ROR gamma transcriptional activity; Potency, µM (top dose mostly 53.6 µM), for inactives: top-dose activity change, negative = inhibition, usual class: inhibitors; AID 2551, 2010; Drosophila S2 Gal4-RORgamma UAS-luciferase reporter, 20 h; hit rate 5.4% among 310,000; also: nearly all actives have a fitted effect of over 60% in size
Target sequence (P51450 whole entry, looked up, the tested form may be a part): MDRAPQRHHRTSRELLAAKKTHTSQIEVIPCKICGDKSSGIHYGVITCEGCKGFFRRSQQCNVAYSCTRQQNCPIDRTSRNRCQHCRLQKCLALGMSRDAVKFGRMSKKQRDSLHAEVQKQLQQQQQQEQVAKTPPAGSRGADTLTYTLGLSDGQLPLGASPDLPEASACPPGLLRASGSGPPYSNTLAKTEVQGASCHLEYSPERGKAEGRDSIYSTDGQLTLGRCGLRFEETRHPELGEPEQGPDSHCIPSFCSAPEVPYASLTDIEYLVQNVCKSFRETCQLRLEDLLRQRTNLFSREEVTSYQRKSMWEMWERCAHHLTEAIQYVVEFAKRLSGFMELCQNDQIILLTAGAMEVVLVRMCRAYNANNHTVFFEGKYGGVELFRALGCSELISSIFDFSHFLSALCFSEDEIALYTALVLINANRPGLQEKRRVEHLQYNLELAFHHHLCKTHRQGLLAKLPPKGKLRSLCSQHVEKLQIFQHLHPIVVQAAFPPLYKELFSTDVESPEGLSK
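Schneider cells (Drosophila), stable Gal4 DBD–ROR gamma + UAS-luc; 1 hr cmpd preincubation; Cu2+ induction 700 uM final; 20 hr ambient; luminescence.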
Sfp inh = qHTS Assay for Inhibitors of Bacillus subtilis Sfp phosphopantetheinyl transferase (PPTase). Biochemical Sfp PPTase activity, qHTS. Potency, µM, for inactives: largest response in the series, negative = inhibition, actives largely listed as inhibitors. hit rate 3.5% among 310,000. AID 1490, 2009;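 also: the enzyme is Sfp with the accession as filed and its product quenches rhodamine fluorescence; 0% = enzyme reaction without inhibitor and -100% = no enzyme wells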
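Fluorescence-quenching assay with 15 nM Sfp, 5 uM rhodamine-CoA and 12.5 uM BHQ-2-labelled ybbR peptide in pH 7.6 Hepes/MgCl2 buffer. Enzyme was pre-incubated with compound for 15 min at room temperature. Rate was taken from the 30-min fluorescence change (525/598 nm).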
PLK1 PBD inh = qHTS for Inhibitors of PLK1-PDB (polo-like kinase 1 - polo-box domain): Primary Screen | hit rate 2.8% among 360,000 | Plk1 PBD binding of FITC phosphopeptide, fluorescence polarization | Potency, µM, inactives show max response, negative = inhibition, hits mostly inhibitors | AID 720504, 2013; also: series mostly up to about 57 µM; nearly all actives have a fitted effect of over 65% in size
VP16 counter = VP16 counterscreen qHTS for inhibitors of ROR gamma transcriptional activity; Drosophila S2 Gal4-VP16 UAS-luciferase, luminescence, 20 h; Potency, µM (highest dose often 53.6 µM), without a hit: at the highest dose activity, negative = inhibition, most hits filed as inhibitors; hit rate 3.5% among 310,000; AID 2546, 2010;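 also: Gal4-VP16 expression switched on by copper sulfate through the metallothionein promoter; nearly all actives have a fitted effect of over 50% in size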
* hit, by the source's call; ? = inconclusive; · = no result shown; [ ] = remark or other dose. Unless noted, calls follow the shape of the dose curve; as a rule, active = well fitted curve in the direction sought with a large enough effect; inconclusive = small, poorly fitted or top-dose-only effect, or another doubt; inactive = no such curve, though single readings can be large; an effect the other way counts as inactive or inconclusive. Unless noted, % is scaled to controls: 0 for no effect and ±100 for the full control effect; potency is read from the fitted curve at half-maximal effect.

SMILES | ALDH1A1 inh | RORgamma inh | Sfp inh | PLK1 PBD inh | VP16 counter
COc1ccc(C2=CSC3=C(C(=O)c4cccc(S(=O)(=O)N(C)C)c4)CCN23)cc1 | 2µM* | 3% | 1% | -12% | 4%
O=C(NNc1nc2ccccc2s1)c1ccccc1F | 3% | ? | 20% | -13% | ?
CSc1nc2c(c(=O)[nH]1)C(c1cccs1)C1=C(CCCC1=O)N2 (stereo unspecified) | -2% | -28% | 6% | -20% | -6%
O=C1S/C(=C/c2ccc(N3CCOCC3)o2)C(=O)N1Cc1ccc(F)cc1 | 2.2µM* | 24% | 3.5µM* | 36% | -15%
C[C@@H]1[C@H](c2ccccc2)Oc2ccc(Cl)cc2S(=O)(=O)N1CC1CCCN1C(=O)OC(C)(C)C (stereo partly specified) | · | · | · | 24µM* | ·
CN(N)c1ccc2c(C(F)(F)F)cc(C(F)(F)F)nc2n1 | -2% | 15% | ? | 24µM* | 0%
CCN1c2ccccc2-c2nc3ccccc3n2C1c1ccco1 (stereo unspecified) | ? | 16µM* | -17% | 2% | ?
N#CC1=C(N)NC(SCC(=O)c2ccccc2)=C(C#N)C12CCCC2 | 13µM* | 11% | ? | -30% | ?
O=C(NCc1ccc(Cl)cc1)c1csc(-c2cccnc2)n1 | · | 38% | 21% | 30µM* | -3%
COc1cccc(C(=O)NCCS(=O)(=O)N2CCN(c3ccccc3)CC2)c1OC | · | · | · | -11% | ·
Cc1ccccc1C(=O)NC(=S)NCC1CCCO1 (stereo unspecified) | 9% | 14µM* | 10% | -1% | ?
Cc1ccc(S(=O)(=O)Nc2ccc(Br)cc2C(NCC(=O)O)c2ccccc2)cc1 (stereo unspecified) | -5% | 4% | -7% | -18% | -10%
CCOC(=O)CSc1nnc(CNC(=O)c2ccc(S(=O)(=O)N3CCCC3)cc2)n1C | 19µM* | -3% | 7% | -5% | -10%
CCc1[nH]c(=O)[nH]c1C(C)S(=O)(=O)c1ccc(C)cc1 (stereo unspecified) | 32µM* | 14µM* | 20µM* | 12µM* | ?
COc1cc(CNS(=O)(=O)c2ccc3c(c2)CC(C)N3C(=O)C2CCC2)cc(OC)c1OC (stereo unspecified) | · | -42% | 17% | -9% | 6.3µM*
Cc1cc(C=NCCCO)c(C)n1-c1cc(Cl)ccc1Cl | 3.5µM* | -1% | -5% | -10% | -10%
Cc1ccc(N=C2NC(=O)/C(=C\c3ccsc3)S2)c(C)c1 | -5% | ? | 79µM* | 30µM* | ?
O=C(Nc1ncc2c(n1)CC(c1ccc(Cl)cc1)CC2=O)c1ccco1 (stereo unspecified) | · | 16% | ? | -2% | -14%
O=C(Nc1ccc2c(c1)C(=O)N(CC1CCCO1)C2=O)c1ccc(Cl)c(Cl)c1 (stereo unspecified) | ? | ? | 4% | 1% | ?
Nn1c(Cc2ccc(F)cc2)n[nH]c1=S | ? | -44% | -29% | 19µM* | -6%
O=[N+]([O-])c1cc(-c2ncccn2)cs1 | 10% | 11% | 13% | -5% | -5%
O=C(CCc1ccc(S(=O)(=O)NC2CCCCC2)cc1)NCc1cccnc1 | 13µM* | -30% | 19% | -6% | ?
CC(C)CN(CC(C)C)S(=O)(=O)N1CCC(C(=O)NCc2cccnc2)CC1 | -2% | -1% | 14% | 27µM* | -20%
C=COCCNC(=S)Nc1cccc(Cl)c1 | -7% | 6.3µM* | 18% | -1% | ?
COc1ccccc1N1CCN(C(=S)Nc2ccc3nc(N4CCOCC4)cc(C)c3c2)CC1 | ? | 4.5µM* | -11% | -6% | ?
SMILES | ALDH1A1 inh | RORgamma inh | Sfp inh | PLK1 PBD inh | VP16 counter
Nc1nc(N)c2cc(S(=O)(=O)c3ccc4ccccc4c3)ccc2n1 | · | · | · | -10% | ·
NC(=O)c1nnn(-c2nonc2N)c1-c1ccc([N+](=O)[O-])cc1 | 5% | -34% | -6% | -9% | 13%
COc1ccc(-c2c(=O)n(OCc3nc4ccccc4[nH]3)c3ccccc3[n+]2[O-])cc1 | · | 14% | -23% | -4% | -1%
Cc1csc2c(N3CCC(C(=O)O)CC3)ncnc12 | · | 10% | 7% | 3% | 5%
CCc1nc2ccc(C(=O)NCCCN(C)C)cn2c1N(CC)CCOC | · | · | · | 0% | ·
COC(=O)C1=C(C(=O)OC)[C@@H]2N(Cc3ccccc3)c3ccccc3[C@@]23C[C@@H](C(=O)OC)N(S(=O)(=O)c2ccc(OC)cc2)C3=N1 | 2%[13.5 µM] | · | -13% | · | ·
CCn1c2ccccc2c2n[nH]c(=S)nc21 | · | 4µM* | 50µM* | ? | 8.9µM*
O=[N+]([O-])c1cc(S(=O)(=O)C(F)(F)F)ccc1Sc1nc2ccccc2[nH]1 | 8% | ? | 18% | ? | ?
C=CCn1c(SCC(=O)c2cccs2)nnc1-c1cccc(OC)c1 | ? | -15% | -30% | -26% | ?
CN(CCNC(=O)c1cc2c(=O)n(C)c3ccccc3c2n1C)Cc1ccccc1 | ? | 11µM* | -11% | -5% | ?
CCCS(=O)(=O)NC(=O)C1(C)CCCN(C(=O)c2cccc(Cl)c2)C1 (stereo unspecified) | · | · | · | 6% | ·
COc1ccc(-c2nc3ccccc3c(=O)n2CCCN2CCOCC2)cc1 | -5% | 41% | -8% | -5% | 20%
C=C[C@@H]1c2ccccc2N(S(=O)(=O)c2ccc(C)cc2)[C@H](c2ccc(C(=O)OC)cc2)C1(C#N)C#N | · | · | · | -1% | ·
Nn1c(SCC(=O)N2CCCc3ccccc32)nnc1-c1ccccc1 | -8% | 19% | 18% | -5% | 20%
CC(C)CC1NC(=S)N(C2CCCCC2)C1=O (stereo unspecified) | -3% | ? | 10% | 3µM* | ?
CCCN1CCN(CC(O)COC(c2ccc(OC)cc2)c2ccc(OC)cc2)CC1 (stereo unspecified) | · | -1% | 45µM* | -2% | 1%
COc1ccccc1CN1CCCC2(CCN(S(=O)(=O)c3ccccc3)CC2)C1 | 2% | -21% | 13% | · | -10%
CC1CCC(C(O)(C(=O)c2ccccc2)c2ccccc2)C(=O)C1 (stereo unspecified) | · | · | · | 3% | ·
O=C(/C=C/[C@H]1O[C@@H](n2cnc3c(NC(=O)c4ccccc4)ncnc32)[C@H](O)[C@@H]1O)NCc1cccs1 | · | · | · | -4% | ·
CCN(c1ccccc1)c1cc(NC)[n+](C)c(C)n1 | -13% | 19% | 13% | · | -2%
O=C(O)c1ccc(CN2C(=O)c3cccc4c([N+](=O)[O-])ccc(c34)C2=O)cc1 | · | ? | ? | ? | 7.1µM*
O=c1c2[nH]c3ccc(Br)cc3c2ncn1Cc1ccncc1 | · | 1% | -8% | -17% | -7%
Cc1nn(-c2ccc(F)cc2)c(Cl)c1/C=N/NC(=O)c1ccc(O)cc1 | 0% | ? | 8% | -9% | 2.2µM*
Nc1cc(S(=O)(=O)Nc2cc(Cl)ccc2Cl)ccc1N1CCOCC1 | · | ? | 11µM* | 1.9µM* | ?
NNC(=O)c1ccc(COc2cccc3ccccc23)o1 | · | -36% | 16% | -2% | 4%

Bioassay records (PubChem)
